Drawing on PubChem BioAssay (NCI), this text covers growth inhibition for 40 molecules.

This is part of a sample that, as a whole, favours compounds with a hit. Of some 79,000 tested, about 15% had one in any assay. Active and inactive are the calls of the source. No stated cut-off is given here; in the data, active means growth inhibition above about 70%; inactive means the rest.

The first assay is described as follows: NCI Yeast Anticancer Drug Screen. Data for the sgs1 mgt1 strain (AID 161).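 Further: 0% = growth of cultures given vehicle only.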 The conditions noted are these: S. cerevisiae sgs1 mgt1 strain, at 50.0 µM, hits give high values. Put shortly:
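Read-out: growth inhibition vs vehicle controls. Cells: mutant yeast strain deficient in DNA damage repair.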
As for `CCOC(=O)CNC(=O)C1C2c3ccccc3C(c3ccccc32)C1C(=O)O` (stereo not given), the growth inhibition is 96% (active).

As to `O=[N+]([O-])c1ccc(NP(=S)(Nc2ccc([N+](=O)[O-])cc2)c2ccccc2)cc1`, the growth inhibition is 91.5% (active).

As to `O=P(c1ccccc1)(c1ccccc1)c1ccccc1.[Cl][Sn]([c]1ccccc1)([c]1ccccc1)[c]1ccccc1`, the growth inhibition is 99.7% (active).

With `CC(C)(C)OOC(=O)/C=C\C(=O)OOC(C)(C)C`, the growth inhibition was 8.55% (inactive).

For the molecule `Cc1cc2c(cc1O)C(C)(C)CCC2(C)C`, the growth inhibition is 47.9% (inactive).

`N#CC(C#N)=Cc1ccc(Cl)o1`: the growth inhibition was 61.8% (inactive).

`COc1c(Br)cc(/C=C/[N+](=O)[O-])cc1Br`: the growth inhibition was 89.8% (active).

In the case of `[O]=[Sb]([OH])([OH])[c]1ccc(NC2OC(CO)C(O)C(O)C2O)cc1` (stereo not given), the growth inhibition was -13.8% (inactive).

Take `NC(=S)C1=C(N)Oc2c(c(=O)oc3ccccc23)C1c1ccc(Br)cc1` (stereo not given): the growth inhibition was 57.9% (inactive).

With `COS(=O)(=O)c1ccccc1`, the growth inhibition was 11.6% (inactive).

As for `O=[N+]([O-])c1cc[n+]([O-])c2ccccc12`, the growth inhibition is 54.9% (inactive).

Turning to `O=C(c1ccccc1)c1c(CC(O)c2cccnc2)n(C(=O)c2ccccc2)c2ccccc12` (stereo not given), the growth inhibition was 90.7% (active).

Turning to `Nc1nc2ncnc(N)c2nc1-c1ccc(N(CCCl)CCCl)cc1`, the growth inhibition is 85.4% (active).

Turning to `O=C1c2ccccc2CCC1Br` (stereo not given), the growth inhibition is 99.2% (active).

For `CC1CCCC[N-]1.CC1CCCC[N-]1.N#C[S-].N#C[S-].[Cd]` (stereo not given), the growth inhibition is 70.7% (active).

In the case of `CCOP(=O)(OCC)/C(C#N)=C/c1ccc(Br)cc1`, the growth inhibition was 92.8% (active).

Consider `CN(CCCl)Cc1ccc(OCc2ccccc2)c(OCc2ccccc2)c1`, for which the growth inhibition was 99.7% (active).

As for `O=C(O)c1cccc2cccc(C(=O)O)c12.[Hg]`, the growth inhibition is 99.7% (active).

Regarding `S=c1[nH]c2ccccc2s1.[Pb]`, the growth inhibition was 95.5% (active).

`COc1ccc([As](O[As](c2ccc(OC)cc2)c2ccc(OC)cc2)c2ccc(OC)cc2)cc1`: the growth inhibition is 99.5% (active).

For `CC1=C/C(=C2/N=C(N(C)C)SS2)C(C)=N1`, the growth inhibition was 8.85% (inactive).

In the case of `CN1C2CCC1c1c([nH]c3ccccc13)C2` (stereo not given), the growth inhibition was 20.6% (inactive).

Turning to `C[CH2][Sn]([Br])([CH2]C)[c]1ccccc1CN(C)C`, the growth inhibition is 87.8% (active).

Regarding `O=C(CCl)Nc1ccc(Cl)cc1`, the growth inhibition was 67.3% (inactive).

With `ClC1CCCCC1[Se](Cl)(Cl)C1CCCCC1Cl` (stereo not given), the growth inhibition was 99.5% (active).

`Cc1cc(C(C)(C)c2ccc(O)c(C)c2)ccc1O`: the growth inhibition is 99.5% (active).

With `O=[N+]([O-])O.[In]`, the growth inhibition was 50.3% (inactive).

For the molecule `[pH]1p2[pH]p3p1p3[pH]2.c1cc[c]([Ge]([c]2ccccc2)[c]2ccccc2)cc1.c1cc[c]([Ge]([c]2ccccc2)[c]2ccccc2)cc1.c1cc[c]([Ge]([c]2ccccc2)[c]2ccccc2)cc1`, the growth inhibition was 4.75% (inactive).

Turning to `C1=CC2CCC[N-]C2N1.C1=CC2CCC[N-]C2N1.[I][Pt+2][I]` (stereo not given), the growth inhibition was 34.5% (inactive).

Regarding `O=[N+]([O-])/C=C/c1cccc(F)c1`, the growth inhibition was 99.6% (active).

`O=[N+]([O-])c1ccc(CS(=O)(=O)C(Cl)(Cl)Cl)o1`: the growth inhibition was 97.5% (active).

For `CC(=O)[O][Hg][c]1ccc(N)[c]([Hg][O]C(C)=O)c1`, the growth inhibition is 99.5% (active).

Consider `CNP(=O)(Oc1cc(Cl)c(Cl)cc1Cl)N1CCN(c2ccccc2)CC1` (stereo not given), for which the growth inhibition is 98% (active).

On to `Cc1ccc2c(c1)N(CCN(CCCl)CCCl)c1c(ccc3ccccc13)S2`, for which the growth inhibition was 93.4% (active).

Regarding `CC1(C(=O)O)CCCC2(C)c3cc(O)ccc3CCC12` (stereo not given), the growth inhibition is 46.4% (inactive).

For `C#CC(O)(CC)CC`, the growth inhibition was 77.1% (active).

With `CC1CC[N-]C(C)C1.CN(C)C=O.[Cl][Pt][Cl]` (stereo not given), the growth inhibition was 89.8% (active).

As for `CN1CCN(c2ccc3nc(-c4ccc5nc(-c6ccc(N(C)CCCl)cc6)[nH]c5c4)[nH]c3c2)CC1`, the growth inhibition was 98.8% (active).

With `CC(=O)NNc1ccccc1`, the growth inhibition is 68.3% (inactive).

For the molecule `CC(C)[S-].CC(C)[S-].[Pt+2].c1ccc([PH+](c2ccccc2)c2ccccc2)cc1.c1ccc([PH+](c2ccccc2)c2ccccc2)cc1`, the growth inhibition was 86.2% (active).

The nature of another assay: NCI Yeast Anticancer Drug Screen. Data for the cln2 rad14 strain (AID 165).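 Further: 0% = growth equal to vehicle treated cultures.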 The settings on record: S. cerevisiae cln2 rad14 strain, at 5.0 µM (retest, dose inferred, filed as 0.5), hits give high values. The essentials: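 Each compound was tested on cln2 rad14 yeast. Inhibition of growth was calculated against vehicle-exposed controls.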
For `CCOC(=O)CNC(=O)C1C2c3ccccc3C(c3ccccc32)C1C(=O)O` (stereo not given), the growth inhibition was 1% (inactive).

Take `O=[N+]([O-])c1ccc(NP(=S)(Nc2ccc([N+](=O)[O-])cc2)c2ccccc2)cc1`: the growth inhibition is 56% (inactive).

As to `O=P(c1ccccc1)(c1ccccc1)c1ccccc1.[Cl][Sn]([c]1ccccc1)([c]1ccccc1)[c]1ccccc1`, the growth inhibition was 99% (active).

Turning to `CC(C)(C)OOC(=O)/C=C\C(=O)OOC(C)(C)C`, the growth inhibition was 1% (inactive).

Regarding `Cc1cc2c(cc1O)C(C)(C)CCC2(C)C`, the growth inhibition was 9% (inactive).

On to `N#CC(C#N)=Cc1ccc(Cl)o1`, for which the growth inhibition was -6% (inactive).

For `COc1c(Br)cc(/C=C/[N+](=O)[O-])cc1Br`, the growth inhibition was 96% (active).

Regarding `[O]=[Sb]([OH])([OH])[c]1ccc(NC2OC(CO)C(O)C(O)C2O)cc1` (stereo not given), the growth inhibition is 0% (inactive).

With `NC(=S)C1=C(N)Oc2c(c(=O)oc3ccccc23)C1c1ccc(Br)cc1` (stereo not given), the growth inhibition is 16% (inactive).

Turning to `COS(=O)(=O)c1ccccc1`, the growth inhibition was 7% (inactive).

With `O=[N+]([O-])c1cc[n+]([O-])c2ccccc12`, the growth inhibition is 100% (active).

Consider `O=C(c1ccccc1)c1c(CC(O)c2cccnc2)n(C(=O)c2ccccc2)c2ccccc12` (stereo not given), for which the growth inhibition was 19% (inactive).

Take `Nc1nc2ncnc(N)c2nc1-c1ccc(N(CCCl)CCCl)cc1`: the growth inhibition was 6% (inactive).

`O=C1c2ccccc2CCC1Br` (stereo not given): the growth inhibition was -18% (inactive).

Turning to `CC1CCCC[N-]1.CC1CCCC[N-]1.N#C[S-].N#C[S-].[Cd]` (stereo not given), the growth inhibition was 7% (inactive).

With `CCOP(=O)(OCC)/C(C#N)=C/c1ccc(Br)cc1`, the growth inhibition is -20% (inactive).

On to `CN(CCCl)Cc1ccc(OCc2ccccc2)c(OCc2ccccc2)c1`, for which the growth inhibition is 8% (inactive).

As for `O=C(O)c1cccc2cccc(C(=O)O)c12.[Hg]`, the growth inhibition is 99% (active).

On to `S=c1[nH]c2ccccc2s1.[Pb]`, for which the growth inhibition is -10% (inactive).

In the case of `COc1ccc([As](O[As](c2ccc(OC)cc2)c2ccc(OC)cc2)c2ccc(OC)cc2)cc1`, the growth inhibition was 99% (active).

On to `CC1=C/C(=C2/N=C(N(C)C)SS2)C(C)=N1`, for which the growth inhibition is 9% (inactive).

Consider `CN1C2CCC1c1c([nH]c3ccccc13)C2` (stereo not given), for which the growth inhibition is -19% (inactive).

With `C[CH2][Sn]([Br])([CH2]C)[c]1ccccc1CN(C)C`, the growth inhibition is 34% (inactive).

Regarding `O=C(CCl)Nc1ccc(Cl)cc1`, the growth inhibition is -2% (inactive).

Turning to `ClC1CCCCC1[Se](Cl)(Cl)C1CCCCC1Cl` (stereo not given), the growth inhibition is -15% (inactive).

For `Cc1cc(C(C)(C)c2ccc(O)c(C)c2)ccc1O`, the growth inhibition was 1% (inactive).

On to `O=[N+]([O-])O.[In]`, for which the growth inhibition is 3% (inactive).

As for `[pH]1p2[pH]p3p1p3[pH]2.c1cc[c]([Ge]([c]2ccccc2)[c]2ccccc2)cc1.c1cc[c]([Ge]([c]2ccccc2)[c]2ccccc2)cc1.c1cc[c]([Ge]([c]2ccccc2)[c]2ccccc2)cc1`, the growth inhibition was 8% (inactive).

With `C1=CC2CCC[N-]C2N1.C1=CC2CCC[N-]C2N1.[I][Pt+2][I]` (stereo not given), the growth inhibition is 21% (inactive).

As to `O=[N+]([O-])/C=C/c1cccc(F)c1`, the growth inhibition was 10% (inactive).

Turning to `O=[N+]([O-])c1ccc(CS(=O)(=O)C(Cl)(Cl)Cl)o1`, the growth inhibition is 3% (inactive).

Regarding `CC(=O)[O][Hg][c]1ccc(N)[c]([Hg][O]C(C)=O)c1`, the growth inhibition is 99% (active).

In the case of `CNP(=O)(Oc1cc(Cl)c(Cl)cc1Cl)N1CCN(c2ccccc2)CC1` (stereo not given), the growth inhibition is 25% (inactive).

`Cc1ccc2c(c1)N(CCN(CCCl)CCCl)c1c(ccc3ccccc13)S2`: the growth inhibition is -6% (inactive).

On to `CC1(C(=O)O)CCCC2(C)c3cc(O)ccc3CCC12` (stereo not given), for which the growth inhibition is -3% (inactive).

Regarding `C#CC(O)(CC)CC`, the growth inhibition was -6% (inactive).

On to `CC1CC[N-]C(C)C1.CN(C)C=O.[Cl][Pt][Cl]` (stereo not given), for which the growth inhibition is 61% (inactive).

As to `CN1CCN(c2ccc3nc(-c4ccc5nc(-c6ccc(N(C)CCCl)cc6)[nH]c5c4)[nH]c3c2)CC1`, the growth inhibition was 47% (inactive).

Consider `CC(=O)NNc1ccccc1`, for which the growth inhibition is 2% (inactive).

In the case of `CC(C)[S-].CC(C)[S-].[Pt+2].c1ccc([PH+](c2ccccc2)c2ccccc2)cc1.c1ccc([PH+](c2ccccc2)c2ccccc2)cc1`, the growth inhibition was -2% (inactive).
